Our source for the growth values is PubChem BioAssay (NCI).

Each structure is given as a SMILES string. This is part of a sample that, as a whole, favours compounds with a hit. Of some 83,000 tested, about 20% had one in any assay.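 Cells were grown in 96-well plates and exposed to the test compound at a single concentration for 48 hours; results are reported as percent growth, with values below 10 considered active.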 Values without a mark were called inactive. Active and inactive are the calls of the source.

Test systems include RPMI-8226 leukemia; OVCAR-8 ovarian; OVCAR-5 ovarian; OVCAR-4 ovarian; SK-OV-3 ovarian; IGROV1 ovarian; OVCAR-3 ovarian; HS 578T breast; NCI/ADR-RES ovarian; T-47D breast.
Holding throughout (assay): NCI-60 one-dose screen, 48 h (100 = growth as untreated, 0 = no growth, -100 = all killed)
Common to all, as to conditions: 10 µM unless noted

Take `COc1ccc(-c2nc(C#N)c(NCC(c3ccco3)N3CCCC3)o2)cc1` (stereo not given): the growth with RPMI-8226 leukemia is 24.2%; with OVCAR-8 ovarian it was 45.1%; in the assay with OVCAR-5 ovarian, 69%; with OVCAR-4 ovarian, 52.6%; in the assay with SK-OV-3 ovarian, 30.4%; in the assay with IGROV1 ovarian, 56.5%. For the same compound, the growth is 22% with OVCAR-3 ovarian, 39.4% with HS 578T breast, 10.2% in the assay on NCI/ADR-RES ovarian and 51.6% in the assay with T-47D breast.

For `c1ccc2c3c([nH]c2c1)C(c1ccc(C2NCCc4c2[nH]c2ccccc42)cc1)NCC3` (stereo not given), the growth in the assay on RPMI-8226 leukemia is -40.3% (active); in the assay with OVCAR-8 ovarian it was -41.4% (active); in the assay with OVCAR-5 ovarian it was 77%; with OVCAR-4 ovarian it was 23.5%; with SK-OV-3 ovarian, 49.1%; in the assay on IGROV1 ovarian it was 25.8%. Moreover, the growth is -65.3% (active) in the assay with OVCAR-3 ovarian, -16.8% (active) in the assay with HS 578T breast, 63.1% with NCI/ADR-RES ovarian and -59% (active) with T-47D breast.

On to `Cc1cc(C)nc(NS(=O)(=O)c2ccc(Nc3ccc4c5c(n(CCCN(C)C)c(=O)c4c3)-c3ccccc3C5=O)cc2)n1`, for which the growth in the assay with RPMI-8226 leukemia was 85.4%; in the assay on OVCAR-8 ovarian, 74.4%; in the assay with OVCAR-5 ovarian, 111%; with OVCAR-4 ovarian, 107%; in the assay with SK-OV-3 ovarian it was 96.1%; with IGROV1 ovarian, 74.2%. Also, the growth in the assay on OVCAR-3 ovarian was 83.7%; with HS 578T breast, 93.2%; in the assay with NCI/ADR-RES ovarian, 98.6%; with T-47D breast it was 102%.

Take `COc1cc(-c2csc(NC(=O)Nc3cc(Cl)cc(Cl)c3)n2)cc(OC)c1OC`: the growth was 13.7% in the assay on RPMI-8226 leukemia; 9.3% (active) with OVCAR-8 ovarian; 39.1% in the assay on OVCAR-5 ovarian; -81.4% (active) in the assay on OVCAR-4 ovarian; 14.9% in the assay on SK-OV-3 ovarian; -59.4% (active) in the assay on IGROV1 ovarian. Also, the growth in the assay with OVCAR-3 ovarian was -85.9% (active); in the assay with HS 578T breast, -18.2% (active); in the assay with NCI/ADR-RES ovarian, 5.24% (active); with T-47D breast it was -41.5% (active).

Take `CC[C@]12C=CCN3CC[C@@]4(c5cc(NC(=O)CCC(=O)O[C@H]6CC[C@H]7[C@@H]8CC[C@H]9CC(=O)CC[C@]9(C)[C@H]8CC[C@]67C)c(OC)cc5N(C)[C@H]4[C@@](O)(C(=O)OC)[C@@H]1OC(C)=O)[C@@H]32`: the growth with RPMI-8226 leukemia was 45.2%; in the assay with OVCAR-8 ovarian it was 75.9%; with OVCAR-5 ovarian, 104%; in the assay on OVCAR-4 ovarian it was 60.7%; in the assay with SK-OV-3 ovarian, 98.6%; with IGROV1 ovarian, 69.6%. In addition, the growth is 73.2% in the assay with OVCAR-3 ovarian, 75.5% with HS 578T breast, 72.9% in the assay with NCI/ADR-RES ovarian and 46.4% with T-47D breast.

On to `Sc1cccc2cccnc12`, for which the growth in the assay on RPMI-8226 leukemia is 26.5%; with OVCAR-8 ovarian, 27.1%; with OVCAR-5 ovarian, 59.6%; with OVCAR-4 ovarian, 36.3%; with SK-OV-3 ovarian it was 45.5%; in the assay with IGROV1 ovarian it was 36.9%. The growth in the assay with OVCAR-3 ovarian was 17.9%; in the assay with HS 578T breast it was 71.9%; with NCI/ADR-RES ovarian it was 24.8%; in the assay on T-47D breast, 40.5%.

For `C=C(C)[C@@H]1CC[C@]2(C(N)=O)CC[C@]3(C)[C@H](CC[C@@H]4[C@@]5(C)CCCNC(C)(C)[C@@H]5CC[C@]43C)[C@@H]12`, the growth with RPMI-8226 leukemia was 13.5%; in the assay with OVCAR-8 ovarian, 82.1%; in the assay with OVCAR-5 ovarian, 82.9%; in the assay on OVCAR-4 ovarian, 83.6%; in the assay with SK-OV-3 ovarian it was 87.5%; in the assay on IGROV1 ovarian it was 84.2%. Also, the growth was 88.8% with OVCAR-3 ovarian, 74.9% in the assay with HS 578T breast, 84.6% with NCI/ADR-RES ovarian and 55.9% with T-47D breast.

Regarding `O=C(NC[C@H](O)CN1CCc2ccccc2C1)c1cc(NC2COC2)ncn1`, the growth is 107% in the assay with RPMI-8226 leukemia; 97.3% with OVCAR-8 ovarian; 96.4% with OVCAR-5 ovarian; 91.5% with OVCAR-4 ovarian; 107% in the assay with SK-OV-3 ovarian; 76.9% in the assay on IGROV1 ovarian. The growth was 104% with OVCAR-3 ovarian, 122% in the assay on HS 578T breast, 98.4% with NCI/ADR-RES ovarian and 83.4% in the assay with T-47D breast.

With `C#C[C@@]1(O)[C@@H](CO)O[C@@H](n2cc(I)c3c(N)ncnc32)[C@@H]1O`, the growth was 5.83% (active) in the assay with RPMI-8226 leukemia; -19.4% (active) in the assay on OVCAR-8 ovarian; 20.6% in the assay on OVCAR-5 ovarian; 20.4% in the assay with OVCAR-4 ovarian; -28.3% (active) with SK-OV-3 ovarian; -34.9% (active) with IGROV1 ovarian. The growth in the assay with OVCAR-3 ovarian is -17.8% (active); in the assay with HS 578T breast, -15.5% (active); in the assay on NCI/ADR-RES ovarian it was -4.5% (active); in the assay with T-47D breast it was -21.1% (active).

For the compound `Nc1c(C(=O)Nc2ccccc2)sc2nc3c(cc12)CN(C(=O)OCc1ccccc1)CC3`, the growth in the assay on RPMI-8226 leukemia was 53.1%; in the assay with OVCAR-8 ovarian, 68.9%; with OVCAR-5 ovarian, 91.7%; in the assay on OVCAR-4 ovarian, 75.4%; with SK-OV-3 ovarian it was 43.7%; with IGROV1 ovarian it was 56.4%. Further, the growth is 16% in the assay with OVCAR-3 ovarian, 53.5% with HS 578T breast, 45.6% in the assay on NCI/ADR-RES ovarian and 68.2% with T-47D breast.

As for `Cc1cc(Cl)cc(CN(Cc2ccccc2)Cc2c(O)ccc3ccccc23)c1O`, the growth in the assay with RPMI-8226 leukemia was 87.4%; in the assay with OVCAR-8 ovarian it was 98.5%; in the assay with OVCAR-5 ovarian, 116%; in the assay on OVCAR-4 ovarian it was 105%; in the assay with SK-OV-3 ovarian, 97.2%; with IGROV1 ovarian, 94.7%. Also, the growth is 91.7% with OVCAR-3 ovarian, 102% with HS 578T breast, 96.5% in the assay on NCI/ADR-RES ovarian and 89.5% in the assay on T-47D breast.

Consider `COc1cccc(NC(=O)Nc2ccc(Nc3ncnc4[nH]c(C)c(C)c34)cc2)c1`, for which the growth in the assay with RPMI-8226 leukemia was 90.8%; in the assay with OVCAR-8 ovarian it was 91.7%; with OVCAR-5 ovarian, 114%; in the assay on OVCAR-4 ovarian, 109%; with SK-OV-3 ovarian, 102%; with IGROV1 ovarian, 115%. For the same compound, the growth in the assay on OVCAR-3 ovarian was 113%; in the assay on HS 578T breast, 83.9%; with NCI/ADR-RES ovarian it was 107%; in the assay with T-47D breast, 89.8%.

In the case of `O=C(Nc1ccc(N=Cc2ccccc2O)cc1)NC1C=c2ccccc2=CC1` (stereo not given), the growth in the assay with RPMI-8226 leukemia is 94%; in the assay with OVCAR-8 ovarian, 95.9%; with OVCAR-5 ovarian, 103%; with OVCAR-4 ovarian, 116%; with SK-OV-3 ovarian, 103%; in the assay on IGROV1 ovarian, 108%. Also, the growth in the assay on OVCAR-3 ovarian was 99.1%; with HS 578T breast, 102%; in the assay on NCI/ADR-RES ovarian, 101%; with T-47D breast, 91.3%.

On to `O=C1NC(SCc2ccc(F)cc2)=N/C1=C/c1cccc(OCc2ccc(Cl)cc2)c1`, for which the growth was 53.5% in the assay on RPMI-8226 leukemia; 52.8% in the assay with OVCAR-8 ovarian; 66.1% in the assay on OVCAR-5 ovarian; -48.4% (active) in the assay with OVCAR-4 ovarian; 55.4% in the assay on SK-OV-3 ovarian; 26.6% in the assay on IGROV1 ovarian. The growth was 18.1% in the assay with OVCAR-3 ovarian, 29.6% in the assay on HS 578T breast, 65.8% in the assay on NCI/ADR-RES ovarian and 53.5% in the assay with T-47D breast.
